Data as given in PubChem BioAssay (EPA / NIEHS).
Inconclusive results are not listed. The source made the active and inactive calls. Rule for the calls, unless noted: active = hit-call score of the fitted dose curve at least 0.9, where 1 is the maximum; inactive = score below 0.9.

Key:
[1] = biological target: Paired box protein Pax-6 (Homo sapiens) (UniProt P26367); test: ATG_Pax6_CIS: Attagene CIS-FACTORIAL HepG2 Assay for human Paired Box 6 (PAX6) (AID 2282956); conditions: HepG2 CIS-FACTORIAL PAX6 reporter transcription, RNA readout; actives raise or lower the signal
Sequence of Paired box protein Pax-6 (Homo sapiens) (P26367 whole entry, looked up): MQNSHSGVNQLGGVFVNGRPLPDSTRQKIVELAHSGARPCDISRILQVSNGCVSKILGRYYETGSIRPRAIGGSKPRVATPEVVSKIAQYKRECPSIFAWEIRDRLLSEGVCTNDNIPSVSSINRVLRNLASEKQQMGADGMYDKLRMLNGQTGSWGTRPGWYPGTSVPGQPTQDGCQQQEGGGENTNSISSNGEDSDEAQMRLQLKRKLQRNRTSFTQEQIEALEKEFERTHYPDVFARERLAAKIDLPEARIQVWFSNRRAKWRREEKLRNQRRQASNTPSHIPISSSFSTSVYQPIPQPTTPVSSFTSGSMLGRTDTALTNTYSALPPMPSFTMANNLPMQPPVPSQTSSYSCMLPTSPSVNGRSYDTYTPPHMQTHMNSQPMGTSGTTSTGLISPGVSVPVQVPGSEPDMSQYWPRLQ
Outline: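 HepG2 cells transiently transfected with cis-promoter-driven multiplexed reporter units sensing endogenous transcription factor activity; 24 h chemical exposure. Reporter mRNA quantified by RT-PCR, 6-FAM labelling, HpaI digestion and capillary electrophoresis; bidirectional fit versus DMSO baseline.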

[2] = ATG_PXRE_CIS: Attagene CIS-FACTORIAL HepG2 Assay for human Pregnane X Receptor Element (PXRE) (AID 2282957); conditions: HepG2 Attagene CIS-FACTORIAL PXRE reporter, mRNA; actives raise or lower the signal
Outline: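 HepG2 cells transiently transfected with cis-regulated multiple reporter transcription units; endogenous factor activity measured as reporter mRNA 24 h after dosing. RT-PCR, fluorescent primer extension, HpaI digestion, capillary electrophoresis; bidirectional fit versus DMSO baseline.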

[3] = ATG_PPRE_CIS: Attagene CIS-FACTORIAL HepG2 Assay for human Peroxisome Proliferator-activated Response Element (PPRE) (AID 2282958); conditions: HepG2 PPRE cis-element reporter, Attagene transcription factor profiling; actives raise or lower the signal
Outline: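 Multiplexed reporter transcription units under cis-regulatory promoters were transfected into HepG2 cells to capture endogenous factor activity. A 24 h incubation preceded RNA isolation and fluorescent RT-PCR fragment analysis.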

[4] = ATG_RORE_CIS: Attagene CIS-FACTORIAL HepG2 Assay for human RAR-related Orphan Receptor Element (RORE) (AID 2282959); conditions: HepG2 Attagene cis-factorial RORE reporter, mRNA; actives raise or lower the signal
Outline: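 Fluorescence intensity of reporter-specific cDNA fragments, separated by capillary electrophoresis, gives the signal. Source: HepG2 liver cells transiently transfected with cis-element reporters and exposed 24 h; DMSO-normalized bidirectional fit.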

[5] = ATG_Sox_CIS: Attagene CIS-FACTORIAL HepG2 Assay for human SRY-box transcription factor (SOX) (AID 2282960); conditions: HepG2 Attagene cis-factorial SOX reporter, mRNA; actives raise or lower the signal
Outline: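 After 24 h of chemical treatment, transfected HepG2 reporter cells are lysed for total RNA. Transcript levels come from RT-PCR with labelled primer extension and capillary electrophoresis, analysed bidirectionally versus DMSO.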

[6] = biological target: Transcription factor Sp1 (Homo sapiens) (UniProt P08047); test: ATG_Sp1_CIS: Attagene CIS-FACTORIAL HepG2 Assay for human Specificity Protein 1 (Sp1) (AID 2282961); conditions: HepG2 Sp1 cis-reporter transcription, actives raise or lower the signal
Sequence of Transcription factor Sp1 (Homo sapiens) (P08047 whole entry, looked up): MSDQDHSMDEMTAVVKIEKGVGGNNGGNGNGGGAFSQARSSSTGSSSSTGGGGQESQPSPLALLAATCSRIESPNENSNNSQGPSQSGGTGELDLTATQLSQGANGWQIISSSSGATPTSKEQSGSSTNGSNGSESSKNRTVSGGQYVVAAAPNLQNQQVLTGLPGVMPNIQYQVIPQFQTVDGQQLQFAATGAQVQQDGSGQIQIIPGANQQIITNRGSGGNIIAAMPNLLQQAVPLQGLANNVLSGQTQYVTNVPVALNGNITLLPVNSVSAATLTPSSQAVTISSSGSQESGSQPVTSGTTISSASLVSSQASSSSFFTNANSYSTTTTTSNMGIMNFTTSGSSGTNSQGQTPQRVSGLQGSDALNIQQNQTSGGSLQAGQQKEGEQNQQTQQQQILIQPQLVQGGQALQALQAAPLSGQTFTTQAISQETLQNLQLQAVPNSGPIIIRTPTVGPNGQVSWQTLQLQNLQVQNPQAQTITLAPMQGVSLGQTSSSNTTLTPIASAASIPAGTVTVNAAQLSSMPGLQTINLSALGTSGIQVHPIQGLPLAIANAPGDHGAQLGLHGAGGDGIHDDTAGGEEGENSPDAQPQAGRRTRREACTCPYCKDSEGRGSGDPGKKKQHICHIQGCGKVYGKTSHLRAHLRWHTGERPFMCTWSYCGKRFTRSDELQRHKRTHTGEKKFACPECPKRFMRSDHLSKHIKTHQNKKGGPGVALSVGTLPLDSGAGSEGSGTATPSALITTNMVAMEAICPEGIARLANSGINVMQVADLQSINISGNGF
Outline: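 Sp1-driven reporter mRNA, read as capillary electrophoresis fluorescence after RT-PCR, in transiently transfected HepG2 cells dosed for 24 h; signal change in either direction relative to DMSO.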

[7] = ATG_SREBP_CIS: Attagene CIS-FACTORIAL HepG2 Assay for human Sterol Regulatory Element Binding (SREBP) (AID 2282962); conditions: HepG2 Attagene cis-factorial SREBP reporter, mRNA; actives raise or lower the signal
Outline: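 HepG2 cells transiently transfected with multiplexed cis-promoter reporter units sensing endogenous transcription factors; reporter mRNA measured 24 h after dosing by RT-PCR, 6-FAM labeling, HpaI digestion and capillary electrophoresis. Bidirectional fit versus DMSO.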

[8] = biological target: Signal transducer and activator of transcription 3 (Homo sapiens) (UniProt P40763); test: ATG_STAT3_CIS: Attagene CIS-FACTORIAL HepG2 Assay for human Signal Transducer and Activator of Transcription 3 (STAT3) (AID 2282963); conditions: HepG2, Attagene cis-factorial STAT3 reporter transcription; actives raise or lower the signal
Sequence of Signal transducer and activator of transcription 3 (Homo sapiens) (P40763 whole entry, looked up): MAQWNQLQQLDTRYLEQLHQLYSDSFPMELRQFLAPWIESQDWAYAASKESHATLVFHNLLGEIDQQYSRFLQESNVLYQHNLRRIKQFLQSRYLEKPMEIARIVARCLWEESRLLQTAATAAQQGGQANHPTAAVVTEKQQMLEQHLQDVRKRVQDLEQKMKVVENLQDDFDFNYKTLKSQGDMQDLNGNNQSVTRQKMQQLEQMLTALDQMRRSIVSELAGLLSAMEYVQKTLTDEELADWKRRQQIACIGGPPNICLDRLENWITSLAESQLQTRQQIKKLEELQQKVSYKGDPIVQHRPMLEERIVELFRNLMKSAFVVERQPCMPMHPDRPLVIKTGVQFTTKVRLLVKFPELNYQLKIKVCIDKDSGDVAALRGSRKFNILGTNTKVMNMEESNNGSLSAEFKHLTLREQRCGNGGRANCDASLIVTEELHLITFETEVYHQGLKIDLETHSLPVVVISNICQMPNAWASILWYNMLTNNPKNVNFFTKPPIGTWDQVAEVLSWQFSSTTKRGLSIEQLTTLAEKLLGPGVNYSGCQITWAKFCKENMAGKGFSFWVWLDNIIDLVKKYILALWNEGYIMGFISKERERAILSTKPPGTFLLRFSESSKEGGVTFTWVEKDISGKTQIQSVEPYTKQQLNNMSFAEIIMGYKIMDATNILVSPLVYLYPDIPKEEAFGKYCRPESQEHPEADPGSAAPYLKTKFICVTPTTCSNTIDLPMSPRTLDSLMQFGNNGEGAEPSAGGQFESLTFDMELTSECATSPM
Outline: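 HepG2 cells transiently transfected with cis-element-driven multiple reporter transcription units; after 24 h chemical exposure, reporter mRNA measured by RT-PCR, 6-FAM primer-extension labelling, HpaI digestion and capillary electrophoresis. Bidirectional fitting versus DMSO baseline.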

[9] = ATG_TA_CIS: Attagene CIS-FACTORIAL HepG2 Assay for human TA Basal Promoter (AID 2282964); conditions: HepG2 Attagene CIS-factorial TA basal promoter reporter; actives raise or lower the signal
Outline: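 Transient MRTU transfection of HepG2 preceded 24 h compound exposure. Reporter mRNA levels were then read by RT-PCR with capillary electrophoresis, and this background-control endpoint was fitted bidirectionally to DMSO.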

[10] = ATG_TCF_b_cat_CIS: Attagene CIS-FACTORIAL HepG2 Assay for human T-Cell-Factor with beta-catenin (TCF/b-cat) (AID 2282965); conditions: HepG2 TCF/beta-catenin cis-reporter transcription, actives raise or lower the signal
Outline: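 Using capillary electrophoresis as the read-out, labelled reporter cDNA fragments from transiently transfected HepG2 were sized and quantified. Exposure lasted 24 hours; activity in either direction was referenced to DMSO.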

[11] = ATG_TAL_CIS: Attagene CIS-FACTORIAL HepG2 Assay for human TAL Basal Promoter (AID 2282966); conditions: HepG2 Attagene cis-factorial TAL promoter reporter; actives raise or lower the signal;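 note: background control endpoint measuring basal TAL promoter reporter mRNA not a specific factor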
Outline: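 HepG2 cells were transiently transfected with promoter-driven multiplexed reporter units and dosed for 24 h. Reporter mRNA was measured by RT-PCR with capillary electrophoresis fluorescence; bidirectional fits used DMSO as baseline, serving as a background control.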

[12] = ATG_TGFb_CIS: Attagene CIS-FACTORIAL HepG2 Assay for human Transforming Growth Factor (TGF) (AID 2282967); conditions: HepG2 Attagene CIS TGFb reporter, mRNA transcription; actives raise or lower the signal
Outline: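 After a 24-hour incubation with compound, transfected HepG2 cells were lysed for RNA; reporter cDNA was amplified, fluorescently end-labeled and separated by CE. DMSO served as baseline for bidirectional fits.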

[13] = ATG_VDRE_CIS: Attagene CIS-FACTORIAL HepG2 Assay for human Vitamin D Receptor Element (VDRE) (AID 2282968); conditions: HepG2 VDRE cis-reporter transcription, actives raise or lower the signal
Outline: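 HepG2 cells transiently transfected with cis-element reporter units, dosed 24 h; reporter mRNA measured by RT-PCR, 6-FAM labeling, HpaI digestion and capillary electrophoresis. Activity fitted bidirectionally against DMSO baseline.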

[14] = biological target: Estrogen receptor (Homo sapiens) (UniProt P03372); test: ATG_ERa_TRANS: Attagene TRANS-FACTORIAL HepG2 Assay for human Estrogen Receptor alpha (ERa) (AID 2282970; active = hit-call score of the fitted dose curve at least 0.9, where 1 is the maximum); conditions: HepG2 Attagene TRANS ERa GAL4 reporter, mRNA
Sequence of Estrogen receptor (Homo sapiens) (P03372 whole entry, looked up, the tested form may be a part): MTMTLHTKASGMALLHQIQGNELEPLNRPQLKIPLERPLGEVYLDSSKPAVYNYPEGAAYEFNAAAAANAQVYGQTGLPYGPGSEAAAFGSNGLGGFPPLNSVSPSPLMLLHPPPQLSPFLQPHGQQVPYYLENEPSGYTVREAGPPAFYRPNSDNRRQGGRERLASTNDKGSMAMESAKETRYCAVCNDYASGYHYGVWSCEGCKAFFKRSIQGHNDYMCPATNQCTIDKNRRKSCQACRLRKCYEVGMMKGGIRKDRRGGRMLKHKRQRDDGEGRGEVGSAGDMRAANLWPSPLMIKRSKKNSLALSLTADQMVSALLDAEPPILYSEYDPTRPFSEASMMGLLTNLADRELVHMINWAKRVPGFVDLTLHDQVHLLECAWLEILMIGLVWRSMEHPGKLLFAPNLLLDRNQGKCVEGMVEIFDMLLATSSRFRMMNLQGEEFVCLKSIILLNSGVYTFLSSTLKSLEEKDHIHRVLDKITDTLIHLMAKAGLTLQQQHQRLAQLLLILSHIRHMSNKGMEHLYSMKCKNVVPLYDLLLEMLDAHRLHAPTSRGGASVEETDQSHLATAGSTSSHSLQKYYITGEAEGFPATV
Outline: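 HepG2 cells transiently transfected with multiplexed GAL4-UAS reporter units; ERa activity read via exogenous chimeric NR-Gal4 protein. After 24 hour compound exposure, reporter mRNA measured by RT-PCR with 6-FAM labelling and capillary electrophoresis; gain-of-signal fitted relative to DMSO.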

[15] = biological target: Steroid hormone receptor ERR1 (Homo sapiens) (UniProt P11474); test: ATG_ERRa_TRANS: Attagene TRANS-FACTORIAL HepG2 Assay for human Estrogen-Related Receptor alpha (ERRa) (AID 2282971; active = hit-call score of the fitted dose curve at least 0.9, where 1 is the maximum); conditions: HepG2 Attagene TRANS reporter, ERRa transactivation
Sequence of Steroid hormone receptor ERR1 (Homo sapiens) (P11474 whole entry, looked up, the tested form may be a part): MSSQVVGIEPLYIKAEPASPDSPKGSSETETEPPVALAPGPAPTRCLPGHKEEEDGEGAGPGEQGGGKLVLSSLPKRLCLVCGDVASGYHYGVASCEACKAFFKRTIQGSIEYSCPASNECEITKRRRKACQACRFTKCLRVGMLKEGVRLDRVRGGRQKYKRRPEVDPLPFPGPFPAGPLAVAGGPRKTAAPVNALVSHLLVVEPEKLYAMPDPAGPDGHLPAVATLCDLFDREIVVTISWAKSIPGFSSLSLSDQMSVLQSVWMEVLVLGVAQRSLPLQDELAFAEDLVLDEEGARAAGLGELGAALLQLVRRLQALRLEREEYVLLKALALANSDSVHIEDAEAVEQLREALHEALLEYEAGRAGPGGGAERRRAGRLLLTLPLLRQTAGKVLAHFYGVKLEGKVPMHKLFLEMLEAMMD
Outline: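 HepG2 cells transiently transfected with multiplexed GAL4-UAS reporter units reading chimeric ERRa-Gal4 activity; 24 h compound exposure. Reporter mRNA measured by RT-PCR, 6-FAM labelling, HpaI digest and capillary electrophoresis; gain of signal fitted versus DMSO baseline.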

[16] = biological target: X-box-binding protein 1 (Homo sapiens) (UniProt P17861); test: ATG_Xbp1_CIS: Attagene CIS-FACTORIAL HepG2 Assay for human X-box Binding Protein 1 (XBP1) (AID 2282972); conditions: HepG2 XBP1 cis-element reporter, Attagene multiplex; actives raise or lower the signal
Sequence of X-box-binding protein 1 (Homo sapiens) (P17861 whole entry, looked up): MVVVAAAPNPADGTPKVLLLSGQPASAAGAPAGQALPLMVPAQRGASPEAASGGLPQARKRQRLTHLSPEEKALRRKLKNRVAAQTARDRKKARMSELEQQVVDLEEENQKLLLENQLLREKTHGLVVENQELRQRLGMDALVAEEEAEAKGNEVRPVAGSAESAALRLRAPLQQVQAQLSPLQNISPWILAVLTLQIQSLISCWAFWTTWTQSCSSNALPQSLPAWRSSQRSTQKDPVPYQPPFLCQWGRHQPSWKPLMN
Outline: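 HepG2 cells transiently transfected with multiple cis-element reporter units report endogenous TF activity; 24 h exposure, then reporter mRNA measured by RT-PCR, 6-FAM labelling, HpaI digestion and capillary electrophoresis. Bidirectional fitting versus DMSO.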

[17] = ATG_M_19_TRANS: Attagene TRANS-FACTORIAL HepG2 Assay for M19 Transcription Factor (Internal Marker) (AID 2282974; active = hit-call score of the fitted dose curve at least 0.9, where 1 is the maximum); conditions: HepG2 Attagene TRANS-FACTORIAL M19 internal marker reporter
Outline: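 Measured here: internal-marker reporter transcript from HepG2 cells transfected with MRTUs, harvested at 24 h. cDNA PCR products were 6-FAM labelled by primer extension, cut with HpaI for 2 h at 37 C, and resolved by CE.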

[18] = biological target: Nuclear receptor subfamily 1 group I member 3 (Homo sapiens) (UniProt Q14994); test: ATG_CAR_TRANS: Attagene TRANS-FACTORIAL HepG2 Assay for human Constitutive Androstane Receptor (CAR) (AID 2282969; active = hit-call score of the fitted dose curve at least 0.9, where 1 is the maximum;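 note: activators raise reporter mRNA above DMSO so AC50 marks induction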); conditions: HepG2 Attagene TRANS-FACTORIAL CAR reporter
Sequence of Nuclear receptor subfamily 1 group I member 3 (Homo sapiens) (Q14994 whole entry, looked up, the tested form may be a part): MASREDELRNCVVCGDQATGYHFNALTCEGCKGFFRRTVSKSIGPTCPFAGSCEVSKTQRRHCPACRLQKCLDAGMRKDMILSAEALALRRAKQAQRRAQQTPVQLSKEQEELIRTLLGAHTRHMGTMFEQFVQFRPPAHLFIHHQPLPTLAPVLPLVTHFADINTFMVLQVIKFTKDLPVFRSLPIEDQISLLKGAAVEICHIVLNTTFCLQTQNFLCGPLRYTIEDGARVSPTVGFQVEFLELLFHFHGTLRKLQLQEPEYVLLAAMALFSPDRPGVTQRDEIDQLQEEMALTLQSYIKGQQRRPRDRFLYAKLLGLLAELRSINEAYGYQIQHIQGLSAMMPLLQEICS
Outline: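 HepG2 cells transiently transfected with multiplexed GAL4-UAS reporter units expressing chimeric NR-Gal4 proteins; compound exposure 24 h. Reporter mRNA measured by RT-PCR, 6-FAM labelling, HpaI digestion and capillary electrophoresis; gain-of-signal fitted against DMSO baseline.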

[19] = biological target: Estrogen-related receptor gamma (Homo sapiens) (UniProt P62508); test: ATG_ERRg_TRANS: Attagene TRANS-FACTORIAL HepG2 Assay for human Estrogen-Related Receptor gamma (ERRg) (AID 2282977; active = hit-call score of the fitted dose curve at least 0.9, where 1 is the maximum;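 note: hits increase reporter signal over DMSO so potencies reflect activators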); conditions: HepG2 Attagene TRANS reporter, ERRg transactivation
Sequence of Estrogen-related receptor gamma (Homo sapiens) (P62508 whole entry, looked up, the tested form may be a part): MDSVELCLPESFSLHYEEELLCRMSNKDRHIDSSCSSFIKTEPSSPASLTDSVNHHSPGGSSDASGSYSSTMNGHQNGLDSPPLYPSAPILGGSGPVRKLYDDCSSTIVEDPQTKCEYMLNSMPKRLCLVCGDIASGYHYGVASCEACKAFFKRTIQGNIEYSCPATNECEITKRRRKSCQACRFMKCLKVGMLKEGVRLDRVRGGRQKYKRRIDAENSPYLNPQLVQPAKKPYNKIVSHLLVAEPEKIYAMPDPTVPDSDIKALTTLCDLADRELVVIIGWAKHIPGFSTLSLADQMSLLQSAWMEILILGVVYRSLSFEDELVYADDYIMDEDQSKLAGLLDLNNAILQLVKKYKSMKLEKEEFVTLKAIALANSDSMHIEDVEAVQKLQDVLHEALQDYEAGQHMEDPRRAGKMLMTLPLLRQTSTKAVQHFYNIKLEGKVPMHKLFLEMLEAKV
Outline: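 HepG2 cells transiently transfected with multiplexed GAL4-UAS reporter units and chimeric NR-Gal4 constructs were exposed to test chemicals for 24 h. Reporter mRNA was measured by RT-PCR, 6-FAM primer extension, HpaI digestion and capillary electrophoresis; gain-of-signal versus DMSO.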

[20] = ATG_GAL4_TRANS: Attagene TRANS-FACTORIAL HepG2 Assay for GAL4 (Internal Marker) (AID 2282976; active = hit-call score of the fitted dose curve at least 0.9, where 1 is the maximum); conditions: HepG2 Attagene TRANS GAL4 internal marker reporter
Outline: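 HepG2 cells transiently transfected with multiplexed GAL4-UAS reporter constructs were dosed for 24 h. Reporter mRNA was measured by RT-PCR, 6-FAM primer extension, HpaI digestion and capillary electrophoresis, and gain of signal was fitted relative to DMSO.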

C=C(C)C(=O)OCc1ccccc1
outcome [1]: inactive | outcome [2]: inactive | outcome [3]: inactive | outcome [4]: inactive | outcome [5]: inactive | outcome [6]: inactive | outcome [7]: inactive | outcome [8]: inactive | outcome [9]: inactive | outcome [10]: inactive | outcome [11]: inactive | outcome [12]: inactive | outcome [13]: inactive | outcome [14]: inactive | outcome [15]: inactive | outcome [16]: inactive | outcome [17]: inactive

CCCC(=O)C(C)=O
outcome [1]: inactive | AC50 [2]: 16.2 µM (active) | outcome [3]: inactive | outcome [4]: inactive | outcome [5]: inactive | outcome [6]: inactive | outcome [7]: inactive | outcome [8]: inactive | outcome [9]: inactive | outcome [10]: inactive | outcome [11]: inactive | outcome [12]: inactive | outcome [13]: inactive | outcome [18]: inactive | outcome [15]: inactive | outcome [16]: inactive | outcome [19]: inactive

Clc1sc(Cl)c(Cl)c1Cl
outcome [1]: inactive | outcome [2]: inactive | outcome [3]: inactive | outcome [4]: inactive | outcome [5]: inactive | outcome [6]: inactive | outcome [7]: inactive | outcome [8]: inactive | outcome [9]: inactive | outcome [10]: inactive | outcome [11]: inactive | outcome [12]: inactive | outcome [13]: inactive | outcome [18]: inactive | outcome [14]: inactive | outcome [16]: inactive | outcome [17]: inactive | outcome [20]: inactive

c1cc(C(c2ccc(OCC3CO3)cc2)c2ccc(OCC3CO3)cc2)ccc1OCC1CO1 (centres undefined)
AC50 [1]: 9.85 µM (active) | outcome [2]: inactive | AC50 [3]: 100 µM (active) | outcome [4]: inactive | AC50 [5]: 9.7 µM (active) | AC50 [6]: 100 µM (active) | AC50 [7]: 26.3 µM (active) | AC50 [8]: 66.3 µM (active) | AC50 [9]: 19.8 µM (active) | AC50 [10]: 8.93 µM (active) | AC50 [11]: 24.2 µM (active) | AC50 [12]: 23.7 µM (active) | AC50 [13]: 10 µM (active) | AC50 [16]: 7.9 µM (active)

CC(=O)OCCC(C)CC(C)(C)C (centres undefined)
outcome [1]: inactive | outcome [2]: inactive | outcome [3]: inactive | outcome [4]: inactive | outcome [5]: inactive | outcome [6]: inactive | outcome [7]: inactive | outcome [8]: inactive | outcome [9]: inactive | outcome [10]: inactive | outcome [11]: inactive | outcome [12]: inactive | outcome [13]: inactive | outcome [18]: inactive | outcome [14]: inactive | outcome [16]: inactive

CC1CCC(C(C)CS)CC1S (centres undefined)
outcome [1]: inactive | AC50 [2]: 2.54 µM (active) | outcome [3]: inactive | outcome [4]: inactive | AC50 [5]: 52.9 µM (active) | AC50 [6]: 52.1 µM (active) | outcome [7]: inactive | outcome [8]: inactive | outcome [9]: inactive | AC50 [10]: 49.4 µM (active) | outcome [11]: inactive | outcome [12]: inactive | outcome [13]: inactive | outcome [15]: inactive | outcome [16]: inactive | outcome [17]: inactive | outcome [20]: inactive

CC1=CCC2C(C1)C2(C)C (centres undefined)
outcome [1]: inactive | AC50 [2]: 6.95 µM (active) | outcome [3]: inactive | outcome [4]: inactive | outcome [5]: inactive | outcome [6]: inactive | outcome [7]: inactive | outcome [8]: inactive | outcome [9]: inactive | outcome [10]: inactive | outcome [11]: inactive | outcome [12]: inactive | outcome [13]: inactive | outcome [18]: inactive | AC50 [14]: 77.3 µM (active) | outcome [16]: inactive

O=C1OC2(c3cc(Br)c(O)c(Br)c3Oc3c2cc(Br)c(O)c3Br)c2c(Cl)c(Cl)c(Cl)c(Cl)c21
AC50 [1]: 62.2 µM (active) | AC50 [2]: 5.13 µM (active) | outcome [3]: inactive | AC50 [4]: 50.2 µM (active) | outcome [5]: inactive | outcome [6]: inactive | AC50 [7]: 17 µM (active) | outcome [8]: inactive | outcome [9]: inactive | AC50 [10]: 87.5 µM (active) | AC50 [11]: 26.1 µM (active) | AC50 [12]: 58.4 µM (active) | AC50 [13]: 16.4 µM (active) | outcome [18]: inactive | outcome [14]: inactive | outcome [15]: inactive | outcome [17]: inactive | outcome [20]: inactive | outcome [19]: inactive
